According to doi:10.1101/2024.03.05.583629:

target: pT7_6His-AlfaTag-ZIF268 (human, UniProt P18146 335-423); test: PADIT-seq; conditions: dsDNA, one strand shown

| Sequence | binding signal [log2FC] |
| --- | --- |
| CTCGAGGATATCAAGATCTGGCCTCGGCGGGTGGGCGGGAACCTCTAGCTAGCCGACTCACTATAGGGATAATCGCCCTGAGCAAAGACC | 1.66 ± 0.0839 |
| CTCGAGGATATCAAGATCTGGCCTCGGCGCGTGAGCGGGAACCTCTAGCTAGCCGACTCACTATAGGGATAATCGCCCTGAGCAAAGACC | 0.00935 ± 0.101 |
| CTCGAGGATATCAAGATCTGGCCTCGGCCGCCCATACGGAACCTCTAGCTAGCCGACTCACTATAGGGATAATCGCCCTGAGCAAAGACC | 0.364 ± 0.092 |
| CTCGAGGATATCAAGATCTGGCCTCGGCGCGGCGGCGGGAACCTCTAGCTAGCCGACTCACTATAGGGATAATCGCCCTGAGCAAAGACC | 0.141 ± 0.11 |
| CTCGAGGATATCAAGATCTGGCCTCGGCCGCCCGCGCGGAACCTCTAGCTAGCCGACTCACTATAGGGATAATCGCCCTGAGCAAAGACC | 0.122 ± 0.126 |
| CTCGAGGATATCAAGATCTGGCCTCGGCGCGTGGTCAGGAACCTCTAGCTAGCCGACTCACTATAGGGATAATCGCCCTGAGCAAAGACC | 0.198 ± 0.102 |
| CTCGAGGATATCAAGATCTGGCCTCGGCGCGTGGAGGGGAACCTCTAGCTAGCCGACTCACTATAGGGATAATCGCCCTGAGCAAAGACC | 0.222 ± 0.116 |
| CTCGAGGATATCAAGATCTGGCCTCGGCGCGTGTGCGGGAACCTCTAGCTAGCCGACTCACTATAGGGATAATCGCCCTGAGCAAAGACC | 0.312 ± 0.112 |
| CTCGAGGATATCAAGATCTGGCCTCGGCCGCCCACGCGGAACCTCTAGCTAGCCGACTCACTATAGGGATAATCGCCCTGAGCAAAGACC | 2.69 ± 0.0695 |
| CTCGAGGATATCAAGATCTGGCCTCGGCGTCCCACGCGGAACCTCTAGCTAGCCGACTCACTATAGGGATAATCGCCCTGAGCAAAGACC | 0.365 ± 0.0872 |
| CTCGAGGATATCAAGATCTGGCCTCGGCGCGTGGTCTGGAACCTCTAGCTAGCCGACTCACTATAGGGATAATCGCCCTGAGCAAAGACC | 0.117 ± 0.101 |
| CTCGAGGATATCAAGATCTGGCCTCGGCAGATGGGCGGGAACCTCTAGCTAGCCGACTCACTATAGGGATAATCGCCCTGAGCAAAGACC | 0.0303 ± 0.101 |
| CTCGAGGATATCAAGATCTGGCCTCGGCGCGAAAGCGGGAACCTCTAGCTAGCCGACTCACTATAGGGATAATCGCCCTGAGCAAAGACC | 0.0239 ± 0.114 |
| CTCGAGGATATCAAGATCTGGCCTCGGCGCGTGGATCGGAACCTCTAGCTAGCCGACTCACTATAGGGATAATCGCCCTGAGCAAAGACC | 0.142 ± 0.102 |
| CTCGAGGATATCAAGATCTGGCCTCGGCCGCCCACCGGGAACCTCTAGCTAGCCGACTCACTATAGGGATAATCGCCCTGAGCAAAGACC | 0.114 ± 0.0972 |
| CTCGAGGATATCAAGATCTGGCCTCGGCTGCCCACGCGGAACCTCTAGCTAGCCGACTCACTATAGGGATAATCGCCCTGAGCAAAGACC | 0.958 ± 0.086 |
| CTCGAGGATATCAAGATCTGGCCTCGGCCCCCCACGCGGAACCTCTAGCTAGCCGACTCACTATAGGGATAATCGCCCTGAGCAAAGACC | 0.155 ± 0.108 |
| CTCGAGGATATCAAGATCTGGCCTCGGCATGTGGGCGGGAACCTCTAGCTAGCCGACTCACTATAGGGATAATCGCCCTGAGCAAAGACC | 2.94 ± 0.0778 |
| CTCGAGGATATCAAGATCTGGCCTCGGCATACCACGCGGAACCTCTAGCTAGCCGACTCACTATAGGGATAATCGCCCTGAGCAAAGACC | 0.123 ± 0.0818 |
